# RORg inh – qHTS for inhibitors of ROR gamma transcriptional activity. Nuclear receptor ROR-gamma (Mus musculus), P51450. Drosophila S2 Gal4-RORgamma UAS-luciferase reporter, 20 h. Potency, µM (doses to about 53.6 µM), for inactives: top-dose activity change, negative = inhibition, most hits filed as inhibitors. actives 5.4% (n = 310,000). AID 2551, 2010; further: nearly all actives have a fitted effect of over 60% in size
# Target sequence (P51450 whole entry, looked up, the tested form may be a part): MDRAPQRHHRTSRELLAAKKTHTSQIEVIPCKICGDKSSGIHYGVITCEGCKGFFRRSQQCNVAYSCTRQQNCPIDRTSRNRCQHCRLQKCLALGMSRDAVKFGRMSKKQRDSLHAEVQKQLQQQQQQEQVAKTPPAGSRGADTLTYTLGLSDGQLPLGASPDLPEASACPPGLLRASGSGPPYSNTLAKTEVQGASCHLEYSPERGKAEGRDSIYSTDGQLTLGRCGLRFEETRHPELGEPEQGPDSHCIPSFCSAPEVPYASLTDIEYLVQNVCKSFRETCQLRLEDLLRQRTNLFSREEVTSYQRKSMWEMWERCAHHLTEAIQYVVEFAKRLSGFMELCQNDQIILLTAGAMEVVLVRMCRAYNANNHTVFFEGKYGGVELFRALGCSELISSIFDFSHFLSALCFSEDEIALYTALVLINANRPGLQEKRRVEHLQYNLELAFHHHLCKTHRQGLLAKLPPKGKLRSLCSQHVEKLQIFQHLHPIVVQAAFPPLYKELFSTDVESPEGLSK
#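 Luminescence from a UAS-regulated Photinus luciferase reporter in stably transfected Drosophila Schneider cells is measured; decreased signal marks ROR gamma inhibition. Fusion expression is induced by 700 uM copper sulfate for 20 hr.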
# KinaseGlo FLuc – Counterscreen for Luciferase (Kinase-Glo TM) Inhibition; Luciferin 4-monooxygenase (Photuris pensylvanica), Q27757; Kinase-Glo luciferase, ATP luminescence, 8 min; Potency, µM (top dose mostly 38.3 µM), inactives show top-dose activity change, negative = inhibition, hits mostly inhibitors; actives 0.28% (n = 200,000); further: nearly all actives have a fitted effect of over 60% in size
#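 Substrate mix (final 50 mM imidazole pH 7.2, 50 mM KCl, 7 mM MgCl2, 10 uM ATP, 0.01% Tween 20, 0.05% BSA) plus pin-tool compound, then Kinase-Glo detection mix; 8 min ambient, luminescence read.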
# VP16 counter – VP16 counterscreen qHTS for inhibitors of ROR gamma transcriptional activity; actives 3.5% (n = 310,000); Potency, µM (titrated, usually from 53.6 µM), for inactives: at the top dose activity, negative = inhibition, most hits filed as inhibitors; Drosophila S2 Gal4-VP16 UAS-luciferase, luminescence, 20 h;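 further: Gal4-VP16 expression switched on by copper sulfate through the metallothionein promoter; nearly all actives have a fitted effect of over 50% in size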
# * marks the source's active call; other numbers are inactive results; ? = inconclusive; . = no result shown; [ ] = another dose, or the depositor's remark. An excerpt weighted towards active compounds, which were near 6.2% of everything screened. The call rests on the fitted dose curve; in most records, active means well fitted curve in the direction sought with a large enough effect; inconclusive means small, poorly fitted or top-dose-only effect, or another doubt; inactive means no such curve, though single readings can be large; an effect the other way counts as inactive or inconclusive. On the % scale 0 is the no-effect control and ±100 the full control effect; potency means the concentration at half of the fitted maximal effect.
SMILES,RORg inh,KinaseGlo FLuc,VP16 counter
CCOC(=O)[C@@H]1[C@H]2COc3ccc(Br)cc3[C@@H]2N2C(=O)N(c3ccc(Br)cc3)C(=O)[C@]12C,2%,.,1%
Cc1c(C(=O)NN)[nH]c2ccc([N+](=O)[O-])cc12,11µM*,.,?
Cn1c(/C(C#N)=C/c2ccc(O)cc2)nc2ccccc21,44%,.,-10%
O=C(CSc1nnnn1-c1ccccc1)N1CCNC1=O,18%,.,18%
O=C(NCCc1c[nH]c2ccccc12)C1CCC(Cn2c(=S)[nH]c3ccccc3c2=O)CC1 (configuration not stated),7.1µM*,-2%,13µM*
Cc1ccc(NC(=S)NCCC2=CCCCC2)cc1,5.6µM*,-2%,6.3µM*
COc1ccccc1C(=O)Nc1ccnn1C1CCN(CCCc2ccccc2)CC1,0%,.,-7%
CC(Oc1ccc(Cl)cc1Cl)c1nc(-c2ccc(NC(=O)c3cccnc3)cc2)no1 (configuration not stated),?,2%,?
CNC(=O)c1c[nH]c2ccc(S(=O)(=O)Nc3cccc(SC)c3)cc2c1=O,0%,.,-1%
Cc1nn(-c2ccccn2)c2c1-c1nc(N3CCOCC3)ncc1CC2,-3%,-1%,0%
COc1ccc(O)c(-c2cc(-c3ccc(F)cc3)n[nH]2)c1,13µM*,.,?
Cc1ccc2c(Cl)cc(Cl)c(OCC(=O)Nc3cc(C)on3)c2n1,-5%,-1%,-3%
CC(=O)c1ccc(/C=C/c2nc3ccccc3n2C)o1,10µM*,.,?
CC1=C(C(=O)N2CCOCC2)C(c2ccccc2F)C2=C(CCCC2=O)N1 (configuration not stated),-1%,0%,-1%
Cc1nn(C)c(C)c1CN(Cc1nc(-c2ccc(F)cc2F)oc1C)C1CC1,0%,-1%,-7%
Cc1ccc(/C=N/NC(=O)c2nnn(-c3nonc3N)c2C(C)C)o1,?,.,-29%
Cc1ccc(S(=O)(=O)NNC(=O)NC23CC4CC(CC(C4)C2)C3)cc1,-7%,-2%,2%
CCc1cccc(NC(=S)N2CCC(c3ccccc3)C2)c1 (configuration not stated),7.1µM*,1%,10µM*
CCOc1cc(CNc2ccc(N(C)C)cc2)cc(Br)c1OCC(=O)NC(C)(C)C,10µM*,3%,-12%
COc1ccc(OC)c(NC(=S)N2CCN(Cc3ccccc3)CC2)c1,-71%,-1%,4%
O=C(N/N=C/c1cccnc1)c1cccc(NC(=O)c2cccc(Br)c2)c1,0%,.,4%
Cn1c(=O)c2c(ncn2Cc2ccc(Cl)cc2)n(C)c1=O,?,-3%,-27%
Cc1ccc(O)c(C2=NNC(c3ccc(Cl)cc3)C2)c1 (configuration not stated),7.9µM*,.,13µM*
CCNCc1cc(Cl)c(OCc2ccccc2)c(OCC)c1,-26%,-2%,-10%
COc1cccc(C(=O)Nc2ccccc2OC(F)(F)F)c1,-3%,-1%,-15%
SMILES,RORg inh,KinaseGlo FLuc,VP16 counter
CCOc1ccccc1-c1nnc2n1N=C(c1ccccc1OC)CS2,?,.,-3%
O=S(=O)(c1ccc(Cl)cc1)N1CCN(Cc2ccc(O)c3ncccc23)CC1,1µM*,0%,2.8µM*
c1ccc(COCCCc2cnc[nH]2)cc1,-20%,-6%[39.9 µM],5%
CC(C)C[C@@H](CC(=O)N[C@H](CC(=O)N[C@@H]1CCNC[C@H]1C(=O)N[C@H](CC(=O)N[C@@H](CCC(=O)O)CC(=O)O)Cc1c[nH]c2ccccc12)C(C)C)NC(=O)[C@@H]1CCCC[C@H]1N,5%,0%,1%
CCOC(=O)CN1C(c2ccccc2O)Nc2ccc(Br)cc2C1c1ccccc1 (configuration not stated),-95%,1%,7.1µM*
Cc1oc2c(c1C(=O)O)C(=O)c1ccccc1C2=O,?,-2%,?
CC(C)(C)OC(=O)[C@H](Cc1ccccc1)NC(=O)c1nc[nH]c1C(=O)N1CCN(c2ccccc2)CC1,-12%,.,?
O=c1[nH]c(CSc2nnnn2-c2ccc(Cl)cc2)nc2ccccc12,-36%,-7%,-6%
CCOC(=O)c1c(NC(=S)Nc2ccc(C)cc2)sc2c1CCC2,6.3µM*,-5%,?

# High-throughput results (PubChem)
